Shown are actives, neighbours in structure and some others; about 1.1% of the full set was active somewhere.
RXFP1 ag = agonists of human relaxin receptor RXFP1; HEK293T-RXFP1 cAMP TR-FRET, 30 min; response scale: percent of porcine relaxin response, buffer zero; AID 2676; Potency, µM (doses to about 57.5 µM), usual class: activators; actives 0.3% (n = 370,000); further: nearly all actives have a fitted effect of over 60% in size
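cAMP rise read by TR-FRET after 30 min, 37C compound exposure (up to 58 uM) in RXFP1-transfected HEK293 cells with Ro 20174 present. EC50 from Hill-equation fits, with 29 nM porcine relaxin as 100% and buffer as basal.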
gsp antag = antagonists of gsp mutant (McCune-Albright syndrome); actives 0.4% (n = 340,000); Potency, µM (series often up to 76.9 µM), actives largely listed as inhibitors; gsp-mutant cells, cAMP HTRF, 30 min; AID 624288; calls by dose curve; cell line not stated here;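 further: intracellular cAMP measured with PDE inhibitor Ro 20-1724 present during compound exposure; nearly all actives have a fitted effect of over 65% in size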
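HTRF cAMP read-out (cAMP-d2 plus anti-cAMP antibody-K in lysis buffer, 30 min RT). Before lysis, cells are exposed to compounds with […] for 30 min at 37C in DPBS containing Ca/Mg, BSA and Tween 20.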
RXFP1 antag = RXFP1 (human) relaxin receptor antagonism; Q9HBX9; HEK293-RXFP1, relaxin-stimulated cAMP HTRF, 30 min; hits give low values; activity change, negative = inhibition, % at 57.5 µM; actives 0.59% (n = 350,000);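 active means activity change of -60% or lower, but not beyond a set lower limit; inconclusive means change between -60% and -40%, or beyond the set limit; inactive means change above -40%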
p53 reactivation = restores transcriptional activity of mutant p53 | H1299 p53-A138V BP100-luciferase reporter, luminescence, 24 h | Potency, µM (highest dose often 92.2 µM), hits mostly activators | actives 0.063% (n = 320,000) | AID 504706; further: nearly all actives have a fitted effect of over 45% in size
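H1299 (p53-null), stable ts p53-A138V + BP100-Luc; 1000 cells/well, Opti-MEM/10% FBS; cpd 4 pt, 1:5; 24 h, 37 deg C, 5% CO2; detection reagent 10 min RT; luminescence.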
gsp ag = activates gsp, the McCune-Albright syndrome mutation | gsp mutant cells, cAMP HTRF, 30 min | Potency, µM (series often up to 76.9 µM), hits mostly activators | actives 0.13% (n = 340,000) | AID 624287; active means well fitted activation curve with a large enough effect; inconclusive means small, poorly fitted or top-dose-only effect, or another doubt; inactive means no such curve, though single readings can be large or run the other way; cell line not stated here;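 further: phosphodiesterase inhibitor Ro 20-1724 added with compounds to block cAMP breakdown; nearly all actives have a fitted effect of over 60% in size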
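Cells in DMEM/10% FBS with G418 were pretreated with compounds in DMSO plus […] (300 uM stock) for 30 min at 37C. cAMP was measured by HTRF (cAMP-d2 plus anti-cAMP antibody-K) after 30 min at room temperature.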
Tb PFK inh-1 = blocks T. brucei phosphofructokinase. O15648. T. brucei PFK, ADP-Glo luminescence. Potency, µM (doses to about 57.5 µM), usual class: inhibitors. actives 0.17% (n = 330,000). AID 485367; further: nearly all actives have a fitted effect of over 60% in size
Target sequence (O15648 whole entry, looked up): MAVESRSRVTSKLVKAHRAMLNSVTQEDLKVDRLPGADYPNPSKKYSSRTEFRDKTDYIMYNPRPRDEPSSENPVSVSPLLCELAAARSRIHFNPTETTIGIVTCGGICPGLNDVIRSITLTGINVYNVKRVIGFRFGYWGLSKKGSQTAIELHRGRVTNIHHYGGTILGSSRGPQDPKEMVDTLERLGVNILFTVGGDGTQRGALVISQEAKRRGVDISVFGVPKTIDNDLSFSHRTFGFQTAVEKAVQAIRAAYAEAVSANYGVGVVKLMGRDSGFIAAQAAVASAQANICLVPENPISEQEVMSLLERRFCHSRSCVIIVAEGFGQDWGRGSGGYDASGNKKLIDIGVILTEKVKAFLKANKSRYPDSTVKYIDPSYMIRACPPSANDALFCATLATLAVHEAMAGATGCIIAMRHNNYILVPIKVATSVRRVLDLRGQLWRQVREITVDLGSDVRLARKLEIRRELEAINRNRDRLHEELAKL
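Compounds were pin-transferred as a titration series up to 57 uM into substrate buffer (0.5 mM F6P, 0.1 mM ATP, pH 8.0), then 1.25 nM PFK was added and reactions ran 45 min before ADP-Glo detection.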
TbPFK ATP = orthogonal confirmation of T. brucei phosphofructokinase inhibitors | Potency, µM (titrated, usually from 57.5 µM) | AID 504636 | shares compounds with Tb PFK inh-1 | actives 47% (n = 1,100) | Tb PFK enzyme, ATP depletion, Kinase-Glo Plus luminescence; calls by dose curve; further: nearly all actives have a fitted effect of over 60% in size
Tb PFK inh-2 = validation of T. brucei phosphofructokinase inhibitors. shares compounds with Tb PFK inh-1. purified T. brucei PFK, ADP-Glo luminescence, 45 min. Potency, µM (titrated, usually from 57.5 µM), most hits filed as inhibitors. actives 41% (n = 1,100). AID 504637; further: nearly all actives have a fitted effect of over 60% in size
A number is an active result; [ ] = dose if it differs, or a comment. Unless noted, the call rests on the fitted dose curve; in most records, active means well fitted curve in the direction sought with a large enough effect; inconclusive means small, poorly fitted or top-dose-only effect, or another doubt; inactive means no such curve, though single readings can be large; an effect the other way counts as inactive or inconclusive.

Results for CC(C)NCC(O)c1ccc([N+](=O)[O-])cc1 (stereo not given) ?
RXFP1 antag: inactive

How did O=C(Cn1ccc2ccccc2c1=O)NCCC(=O)N1CCN(c2cccc(Cl)c2)CC1 do in these assays?
RXFP1 ag: inactive; gsp antag: inactive; RXFP1 antag: inactive; p53 reactivation: inactive; gsp ag: inactive; Tb PFK inh-1: 24µM; TbPFK ATP: inconclusive; Tb PFK inh-2: inconclusive

What do the screens show for `O=C1CCc2cc(S(=O)(=O)NCCC(=O)N3CCN(c4cccc(Cl)c4)CC3)ccc2N1`?
RXFP1 ag: inactive; gsp antag: inconclusive; RXFP1 antag: inactive; p53 reactivation: inactive; gsp ag: inactive; Tb PFK inh-1: 27µM; TbPFK ATP: 17µM; Tb PFK inh-2: inconclusive

Results for c1cncc(CNCCN2CCNCC2)c1 ?
gsp antag: inactive; RXFP1 antag: inactive; gsp ag: inactive[15.4 µM]

What do the screens show for `CC(Cc1ccccc1)NC(=O)NC(C)Cc1ccccc1` (stereo not given)?
RXFP1 ag: inactive; gsp antag: inactive; RXFP1 antag: inactive; p53 reactivation: inconclusive; gsp ag: inactive; Tb PFK inh-1: inactive

Results for COC(=O)C(O)(c1ccc(NC(=O)c2ccccc2)cc1)C(F)(F)F (stereo not given) ?
RXFP1 ag: inactive; gsp antag: inactive; RXFP1 antag: inactive; p53 reactivation: inactive; gsp ag: inactive; Tb PFK inh-1: inactive

What do the screens show for `O=[N+]([O-])c1ccc(NCCNc2ccc([N+](=O)[O-])cc2)cc1`?
gsp antag: inactive; RXFP1 antag: inactive; gsp ag: inactive

How did COc1ccc(C(=O)COC(=O)/C=C/c2ccccc2)c(OC)c1 do in these assays?
RXFP1 ag: inactive; gsp antag: inactive; RXFP1 antag: inactive; p53 reactivation: inconclusive; gsp ag: inactive; Tb PFK inh-1: inconclusive; TbPFK ATP: inconclusive; Tb PFK inh-2: inactive

Results for Cc1ccc(C(=O)Nc2cccc3[nH]c(C(F)(F)F)nc23)cc1 ?
RXFP1 ag: inactive; gsp antag: inconclusive; RXFP1 antag: inactive; p53 reactivation: inactive; gsp ag: inconclusive; Tb PFK inh-1: inconclusive; TbPFK ATP: inconclusive; Tb PFK inh-2: inconclusive

What do the screens show for `COc1ccc(S(=O)(=O)NNC(=O)c2cc3cc4ccccc4nc3s2)cc1`?
RXFP1 ag: inactive; gsp antag: inconclusive; RXFP1 antag: inactive; p53 reactivation: inactive; gsp ag: inconclusive; Tb PFK inh-1: inconclusive; TbPFK ATP: inactive; Tb PFK inh-2: inconclusive

What do the screens show for `COCCN(C(=O)COC(=O)Cc1ccccc1)c1c(N)n(Cc2ccccc2)c(=O)[nH]c1=O`?
RXFP1 ag: inactive; gsp antag: inactive; RXFP1 antag: inactive; p53 reactivation: inactive; gsp ag: inactive; Tb PFK inh-1: inactive

How did O=C(Cn1cnc2ccccc2c1=O)NCCC(=O)N1CCC2(CC1)OCCO2 do in these assays?
RXFP1 ag: inactive; gsp antag: inactive; RXFP1 antag: inactive; p53 reactivation: inactive; gsp ag: inactive; Tb PFK inh-1: inactive

Results for CCCCCCNC(=O)N[C@H](Cc1ccc(O)cc1)C(=O)NCCC[C@H]1CN2C(=NC[C@H]2CCC)N1CC1CCC1 ?
RXFP1 ag: inactive; p53 reactivation: inactive; Tb PFK inh-1: inactive

Results for C#CCNc1ccc([N+](=O)[O-])cc1 ?
RXFP1 ag: inactive; gsp antag: inactive; RXFP1 antag: inactive; p53 reactivation: inactive; gsp ag: inactive[15.4 µM]; Tb PFK inh-1: 24µM; TbPFK ATP: 21µM; Tb PFK inh-2: 27µM

Results for CC(C(Sc1ccccc1N)c1ccccc1)[N+](=O)[O-] (stereo not given) ?
RXFP1 ag: inactive; gsp antag: inactive; p53 reactivation: inactive; gsp ag: inactive; Tb PFK inh-1: 24µM; TbPFK ATP: inconclusive; Tb PFK inh-2: inconclusive

Results for O=c1n(Cl)c(=O)n(Cl)c(=O)n1Cl ?
RXFP1 antag: inactive

Results for CS(=O)(=O)NNC(=O)c1cc2cc3ccccc3nc2s1 ?
RXFP1 ag: inconclusive; gsp antag: inactive; RXFP1 antag: inactive; p53 reactivation: inactive; gsp ag: inconclusive; Tb PFK inh-1: inconclusive; TbPFK ATP: inactive; Tb PFK inh-2: inactive

How did CC(=O)Nc1ccccc1C(=O)OCC(=O)c1ccc2c(c1)OCCO2 do in these assays?
RXFP1 ag: inactive; gsp antag: inactive; RXFP1 antag: inactive; p53 reactivation: inconclusive; gsp ag: inactive[15.4 µM]; Tb PFK inh-1: inactive

Results for CC(C)N(CCC(=O)c1ccc2ccccc2c1)Cc1ccccc1 ?
RXFP1 ag: inactive; gsp antag: inactive; p53 reactivation: inactive; Tb PFK inh-1: inconclusive; TbPFK ATP: 30µM; Tb PFK inh-2: inconclusive

How did COc1ccc(CN2CCN(C(=O)COc3ccccc3)CC2)c(OC)c1 do in these assays?
RXFP1 ag: inactive

How did NCCNc1ccc([N+](=O)[O-])cc1 do in these assays?
RXFP1 ag: inactive; gsp antag: inactive; RXFP1 antag: inactive; p53 reactivation: inactive; gsp ag: inactive; Tb PFK inh-1: inconclusive; TbPFK ATP: inconclusive; Tb PFK inh-2: inconclusive

Results for COC(=O)C1=CO[C@@H](C)[C@@H]2CN3CC[C@]4(C(=O)Nc5ccccc54)[C@@H]3C[C@H]12 ?
RXFP1 ag: inactive; gsp antag: inactive; p53 reactivation: inactive; Tb PFK inh-1: inactive

What do the screens show for `CC1CN(O)C2CCc3c(no[n+]3[O-])C12O` (stereo not given)?
RXFP1 ag: inactive; gsp antag: inactive; RXFP1 antag: inactive; gsp ag: inactive

How did CCCNS(=O)(=O)c1ccc(OCC(=O)N2CCN(Cc3ccccc3)CC2)cc1 do in these assays?
RXFP1 ag: inactive; gsp antag: inactive; RXFP1 antag: inactive; p53 reactivation: inactive; gsp ag: inactive; Tb PFK inh-1: inactive

Results for COCCNC(=O)/C(C#N)=C/c1ccc(O)cc1 ?
RXFP1 ag: inactive; gsp antag: inactive; RXFP1 antag: inactive; p53 reactivation: inactive; gsp ag: inactive; Tb PFK inh-1: inconclusive; TbPFK ATP: inactive; Tb PFK inh-2: inconclusive

Results for O=c1oc2ccccc2c(O)c1[C@H]1c2ccc(O)cc2Oc2c1c(=O)oc1ccccc21 ?
RXFP1 ag: 18µM; gsp antag: inactive; RXFP1 antag: inactive; p53 reactivation: inactive; gsp ag: inactive; Tb PFK inh-1: inconclusive; TbPFK ATP: inactive; Tb PFK inh-2: inconclusive
